Several values for one entry are separate records, joined by “and”; a condition that tells them apart may be missing. Equal entries are not always repeated. Results filed as inconclusive are left out. Values without a mark were called inactive. Activity calls are given as the source filed them. Calls follow the shape of the dose curve; as a rule, active = well fitted inhibition curve with a large enough effect; inconclusive = small, poorly fitted or top-dose-only effect; inactive = flat fitted curve, though single readings scatter.

These results are taken from PubChem BioAssay (NCATS).

Assay [1] deals with CRL-7250. Briefly: Cytotoxic Profiling of Annotated Libraries Using Quantitative High-Throughput Screening (AID 1296008). Also: potency is read from the fitted curve at half-maximal effect. As to max response: % is scaled to controls: 0 for no effect and ±100 for the full control effect. The conditions noted are these: Five cell lines viability, CellTiter-Glo ATP luminescence, 48-72 h; max response: active compounds read low. The method, boiled down: (§1)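 Compounds were pin-transferred onto cells and incubated 48 or 72 hr at 37 degree Celsius, 95% humidity. CellTiter-Glo was added, plates sat 10 min at room temperature, then ATP-coupled luminescence was imaged as the viability read-out.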
On the technique in general: ATP-based viability assays read luminescence as a measure of living cells.

Assay [2] has as its system HEK293. The description is as above. Particulars: Five cell lines viability, CellTiter-Glo ATP luminescence, 48-72 h; max response: active compounds read low. Put shortly: as §1
The subject of assay [3] is HaCat. Described as above. Particulars: Five cell lines viability, CellTiter-Glo ATP luminescence, 48-72 h; max response: active compounds read low. The method, boiled down:
as §1

For assay [4], the system named is KB-3-1. The description is as above. The conditions noted are these: Five cell lines viability, CellTiter-Glo ATP luminescence, 48-72 h; max response: active compounds read low. Put shortly:
as §1

Assay [5] has as its system NIH3T3. The assay is described as above. The conditions noted are these: Five cell lines viability, CellTiter-Glo ATP luminescence, 48-72 h; max response: active compounds read low. The method, boiled down:
as §1

The test system of assay [6] is NIH3T3. Briefly: qHTS assay to identify novel small-molecules to repurpose for Merkel cell carcinoma treatment (AID 1296009). Particulars: MCC and control cell lines, CellTiter-Glo viability, 72 h; at 44.8 µM (top of the series) unless noted. The method, boiled down:
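Luminescence from CellTiter-Glo, read 10 min after addition at room temperature, reported viability following a 72 hr, 37 degree celsius treatment with NPC or MIPE compounds in titration; values normalized to plate controls.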
(In general: Quantitative high-throughput screening tests each substance at several concentrations.)
Also: nearly all actives have a fitted effect of over 60% in size.

For `CCN1C[C@]2(COC(=O)c3ccccc3N3C(=O)C[C@H](C)C3=O)CC[C@H](OC)[C@@]34[C@@H]5C[C@H]6[C@H](OC)[C@@H]5[C@](O)(C[C@@H]6OC)[C@](O)([C@@H](OC)[C@H]23)[C@@H]14`, the figures for the max response in assay [1], in assay [2] and in assay [3] were -0.686%, 2.21% and -1.58%, respectively. Besides, the compound was called inactive in assay [4], in assay [5] and in assay [6].

`CCC1NC(=O)C2C(Cl)C(Cl)CN2C(=O)C(C(C)O)NC(=O)CC(c2ccccc2)NC(=O)C(CO)NC1=O` (stereo unspecified): the max response was 3.8% in assay [1], -1.23% in assay [2] and 4.16% in assay [3]. Besides, the result in assay [4] and in assay [5] was inactive. In addition, in assay [6], the outcome is “inactive [at 17.4 µM]”.

Consider `COC1CC(OC2CCC3(C)C(CCC4C3CCC3(C)C(C5=CC(=O)OC5)C(OC(C)=O)CC43O)C2)OC(C)C1OC1OC(CO)C(O)C(O)C1O` (stereo unspecified), for which the Potency in assay [1] was 544 nM (active); in assay [2] it was 1220 nM (active); in assay [3], 2430 nM (active); in assay [4], 1090 nM (active). Further, the compound was called inactive in assay [5]. Also, in assay [6], the outcome is “inactive [at 17.4 µM]”.

Turning to `CCc1[nH]c2ccc(OC)cc2c1CCN(C)C`, the max response in assay [1] is 2.45%; in assay [2], -15.9%; in assay [3], 1.59%; in assay [4] it was -6.67%. Also, the compound was classed as inactive in assay [5] and in assay [6].

With `C[C@]12CC[C@H]3[C@@H](CCC4=C(O)C(=O)CC[C@@H]43)[C@@H]1CC[C@@H]2OC(=O)CCC1CCCC1`, the max response in assay [4] is -5.37%.

Regarding `COC1C(O)C(OC2CCC3(C=O)C(CCC4C3CCC3(C)C(C5=CC(=O)OC5)CCC43O)C2)OC(C)C1OC1OC(CO)C(O)C(O)C1O` (stereo unspecified), the Potency was 172 nM (active) in assay [1], 243 nM (active) in assay [2], 1720 nM (active) in assay [3] and 485 nM (active) in assay [4]. Besides, in assay [5], the outcome was inactive. In addition, the outcome in assay [6] is “inactive [at 17.4 µM]”.

As to `C[C@H]1O[C@@H](O[C@H]2C[C@@H](O)[C@]3(CO)C4C(CC[C@]3(O)C2)[C@@]2(O)CC[C@H](C3=CC(=O)OC3)[C@@]2(C)C[C@H]4O)[C@@H](O)[C@@H](O)[C@H]1O` (stereo partly specified), the Potency was 122 nM (active) in assay [1], 343 nM (active) in assay [2], 968 nM (active) in assay [3] and 432 nM (active) in assay [4]. In assay [5], the compound was classed as inactive. In assay [6], the outcome is “inactive [at 17.4 µM]”.

With `COC(=O)C1(C)CCC(=O)C2(C)c3c(O)cc(C(C)C)cc3C(O)C(OC(C)=O)C12` (stereo unspecified), the max response was -1.03% in assay [1], -0.554% in assay [2], -0.878% in assay [3] and 0.842% in assay [4]. In addition, the outcome in assay [5] was inactive. Besides, the outcome in assay [6] is “inactive [at 17.4 µM]”.

Regarding `CC(C)[C@@]1(NC(=O)[C@@H]2C[C@@H]3c4cccc5[nH]cc(c45)C[C@H]3N(C)C2)O[C@@]2(O)[C@@H]3CCCN3C(=O)[C@H](Cc3ccccc3)N2C1=O`, the max response in assay [4] was 25.3% and -16.4%.

Consider `CCN1CC2(COC)C3[C@@H](OC)C4C1C3(C1C[C@]3(O)[C@H](OC(=O)c5ccccc5)C1[C@]4(OC(C)=O)[C@@H](O)[C@@H]3OC)[C@H](OC)C[C@H]2O` (stereo partly specified), for which the values for the max response in assay [1], in assay [2] and in assay [3] were -8.46%, -1.66% and 3.92%, respectively. In addition, the result in assay [4], in assay [5] and in assay [6] was inactive.

`CO[C@@H]1[C@H](O)[C@@H](O[C@@H]2C[C@H]3CC[C@@H]4C(CC[C@]5(C)[C@@H](C6=CC(=O)OC6)CC[C@]45O)[C@@]3(C)[C@H](O)C2)O[C@H](C)[C@@H]1O[C@@H]1O[C@H](CO)[C@@H](O)[C@H](O)[C@H]1O` (stereo partly specified): the Potency in assay [1] is 109 nM (active); in assay [2], 343 nM (active); in assay [3] it was 769 nM (active); in assay [4], 432 nM (active). In addition, in assay [5], the outcome was inactive. For the same compound, in assay [6], the outcome is “inactive [at 17.4 µM]”.
